# Data reported in ChEMBL document CHEMBL1961873, “Compounds: GSK PKIS; Assays: Nanosyn kinase panel” (2012).
# What was measured:
# [1] = molecular target: Sphingosine kinase 1 (Homo sapiens) (UniProt Q9NYA1); conditions: at 1 µM;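 also: mean SPHK1 inhibition value reported from the GSK PKIS kinase panel screen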
# [2] = molecular target: T1, Sphingosine kinase 2 (Homo sapiens) (UniProt Q9NRA0); conditions: at 0.1 µM
# T1 sequence (whole entry): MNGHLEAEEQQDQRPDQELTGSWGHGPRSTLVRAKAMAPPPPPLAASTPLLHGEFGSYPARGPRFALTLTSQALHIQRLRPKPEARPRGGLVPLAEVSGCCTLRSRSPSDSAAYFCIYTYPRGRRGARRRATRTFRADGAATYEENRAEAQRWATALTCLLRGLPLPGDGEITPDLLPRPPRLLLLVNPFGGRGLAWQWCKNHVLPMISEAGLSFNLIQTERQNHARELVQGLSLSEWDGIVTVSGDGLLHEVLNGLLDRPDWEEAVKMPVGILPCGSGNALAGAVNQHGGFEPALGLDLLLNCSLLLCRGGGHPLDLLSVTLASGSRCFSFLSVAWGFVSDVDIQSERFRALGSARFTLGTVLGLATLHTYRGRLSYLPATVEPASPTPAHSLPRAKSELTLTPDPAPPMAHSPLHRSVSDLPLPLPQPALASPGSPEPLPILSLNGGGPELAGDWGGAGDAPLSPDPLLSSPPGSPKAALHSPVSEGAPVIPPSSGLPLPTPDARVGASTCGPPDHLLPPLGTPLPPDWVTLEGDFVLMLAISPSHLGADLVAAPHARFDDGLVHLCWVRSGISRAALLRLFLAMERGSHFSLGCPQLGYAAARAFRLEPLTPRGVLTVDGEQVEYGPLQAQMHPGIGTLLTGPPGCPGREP
# [3] = molecular target: T1, Sphingosine kinase 2 (Homo sapiens); conditions: at 1 µM
# [4] = molecular target: Casein kinase II subunit alpha (Homo sapiens) (UniProt P68400); conditions: at 0.1 µM
# [5] = molecular target: Casein kinase II subunit alpha (Homo sapiens) (UniProt P68400); conditions: at 1 µM
# [6] = molecular target: T2, Inhibitor of nuclear factor kappa-B kinase subunit alpha (Homo sapiens) (UniProt O15111); conditions: at 0.1 µM
# T2 sequence (whole entry): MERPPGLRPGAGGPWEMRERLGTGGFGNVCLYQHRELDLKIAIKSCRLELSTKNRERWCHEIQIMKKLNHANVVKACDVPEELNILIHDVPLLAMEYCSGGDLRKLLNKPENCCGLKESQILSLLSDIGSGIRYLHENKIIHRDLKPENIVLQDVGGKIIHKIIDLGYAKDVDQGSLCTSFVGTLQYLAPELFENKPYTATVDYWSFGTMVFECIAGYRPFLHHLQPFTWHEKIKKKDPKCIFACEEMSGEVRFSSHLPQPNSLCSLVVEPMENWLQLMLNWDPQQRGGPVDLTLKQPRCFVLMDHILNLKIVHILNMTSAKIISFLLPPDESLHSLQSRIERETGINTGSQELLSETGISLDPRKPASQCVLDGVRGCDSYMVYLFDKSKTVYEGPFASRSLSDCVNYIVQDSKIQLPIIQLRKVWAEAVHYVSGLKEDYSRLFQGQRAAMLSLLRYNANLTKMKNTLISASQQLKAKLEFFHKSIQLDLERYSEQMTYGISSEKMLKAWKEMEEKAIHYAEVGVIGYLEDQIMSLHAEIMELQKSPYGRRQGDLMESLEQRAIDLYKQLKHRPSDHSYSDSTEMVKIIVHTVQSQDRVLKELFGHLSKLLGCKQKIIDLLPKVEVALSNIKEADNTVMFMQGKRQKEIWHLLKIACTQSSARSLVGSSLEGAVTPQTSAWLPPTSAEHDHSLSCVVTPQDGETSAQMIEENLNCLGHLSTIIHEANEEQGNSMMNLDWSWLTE
# [7] = molecular target: T2, Inhibitor of nuclear factor kappa-B kinase subunit alpha (Homo sapiens); conditions: at 1 µM
# [8] = molecular target: T3, Inhibitor of nuclear factor kappa-B kinase subunit beta (Homo sapiens) (UniProt O14920); conditions: at 0.1 µM
# T3 sequence (whole entry): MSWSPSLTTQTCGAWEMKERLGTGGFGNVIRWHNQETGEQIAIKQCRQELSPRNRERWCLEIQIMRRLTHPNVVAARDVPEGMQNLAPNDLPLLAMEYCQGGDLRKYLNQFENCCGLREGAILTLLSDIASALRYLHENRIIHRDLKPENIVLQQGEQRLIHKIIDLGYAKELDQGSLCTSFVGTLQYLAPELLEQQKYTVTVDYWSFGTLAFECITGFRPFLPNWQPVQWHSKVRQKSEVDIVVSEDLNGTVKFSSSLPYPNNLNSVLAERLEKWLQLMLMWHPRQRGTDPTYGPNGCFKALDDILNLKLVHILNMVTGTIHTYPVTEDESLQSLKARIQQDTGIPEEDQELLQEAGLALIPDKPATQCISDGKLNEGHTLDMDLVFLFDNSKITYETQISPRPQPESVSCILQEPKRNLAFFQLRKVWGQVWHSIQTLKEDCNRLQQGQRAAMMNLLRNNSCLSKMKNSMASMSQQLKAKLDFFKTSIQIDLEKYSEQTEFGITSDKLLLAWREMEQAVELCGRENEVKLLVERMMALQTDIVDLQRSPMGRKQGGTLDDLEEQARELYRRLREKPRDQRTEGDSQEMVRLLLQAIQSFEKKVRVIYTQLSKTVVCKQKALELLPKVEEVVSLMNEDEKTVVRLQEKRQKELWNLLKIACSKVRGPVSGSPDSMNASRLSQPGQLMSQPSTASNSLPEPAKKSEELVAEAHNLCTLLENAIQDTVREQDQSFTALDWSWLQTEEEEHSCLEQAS
# [9] = molecular target: T3, Inhibitor of nuclear factor kappa-B kinase subunit beta (Homo sapiens); conditions: at 1 µM
# [10] = molecular target: T4, Inhibitor of nuclear factor kappa-B kinase subunit epsilon (Homo sapiens) (UniProt Q14164); conditions: at 0.1 µM
# T4 sequence (whole entry): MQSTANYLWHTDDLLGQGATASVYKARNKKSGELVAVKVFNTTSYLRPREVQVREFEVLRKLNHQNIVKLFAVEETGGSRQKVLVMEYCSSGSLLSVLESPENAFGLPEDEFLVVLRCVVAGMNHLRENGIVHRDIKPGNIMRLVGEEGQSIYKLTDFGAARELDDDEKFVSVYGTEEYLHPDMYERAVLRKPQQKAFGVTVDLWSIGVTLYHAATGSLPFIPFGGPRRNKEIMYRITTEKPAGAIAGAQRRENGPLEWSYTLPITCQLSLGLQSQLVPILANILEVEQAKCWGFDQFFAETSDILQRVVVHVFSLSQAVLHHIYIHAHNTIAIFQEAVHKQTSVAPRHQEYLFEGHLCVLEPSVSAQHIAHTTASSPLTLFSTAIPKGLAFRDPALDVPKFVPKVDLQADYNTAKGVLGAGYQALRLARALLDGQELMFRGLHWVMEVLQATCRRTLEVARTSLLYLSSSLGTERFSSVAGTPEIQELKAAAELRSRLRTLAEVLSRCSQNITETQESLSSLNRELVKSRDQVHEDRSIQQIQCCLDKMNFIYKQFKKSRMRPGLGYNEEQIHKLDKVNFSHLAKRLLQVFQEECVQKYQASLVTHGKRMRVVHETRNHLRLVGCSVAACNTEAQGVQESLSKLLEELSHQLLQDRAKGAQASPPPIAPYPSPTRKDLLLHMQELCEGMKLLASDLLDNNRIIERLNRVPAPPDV
# [11] = molecular target: T4, Inhibitor of nuclear factor kappa-B kinase subunit epsilon (Homo sapiens); conditions: at 1 µM
# [12] = molecular target: T5, Serine/threonine-protein kinase Nek1 (Homo sapiens) (UniProt Q96PY6); conditions: at 0.1 µM
# T5 sequence (whole entry): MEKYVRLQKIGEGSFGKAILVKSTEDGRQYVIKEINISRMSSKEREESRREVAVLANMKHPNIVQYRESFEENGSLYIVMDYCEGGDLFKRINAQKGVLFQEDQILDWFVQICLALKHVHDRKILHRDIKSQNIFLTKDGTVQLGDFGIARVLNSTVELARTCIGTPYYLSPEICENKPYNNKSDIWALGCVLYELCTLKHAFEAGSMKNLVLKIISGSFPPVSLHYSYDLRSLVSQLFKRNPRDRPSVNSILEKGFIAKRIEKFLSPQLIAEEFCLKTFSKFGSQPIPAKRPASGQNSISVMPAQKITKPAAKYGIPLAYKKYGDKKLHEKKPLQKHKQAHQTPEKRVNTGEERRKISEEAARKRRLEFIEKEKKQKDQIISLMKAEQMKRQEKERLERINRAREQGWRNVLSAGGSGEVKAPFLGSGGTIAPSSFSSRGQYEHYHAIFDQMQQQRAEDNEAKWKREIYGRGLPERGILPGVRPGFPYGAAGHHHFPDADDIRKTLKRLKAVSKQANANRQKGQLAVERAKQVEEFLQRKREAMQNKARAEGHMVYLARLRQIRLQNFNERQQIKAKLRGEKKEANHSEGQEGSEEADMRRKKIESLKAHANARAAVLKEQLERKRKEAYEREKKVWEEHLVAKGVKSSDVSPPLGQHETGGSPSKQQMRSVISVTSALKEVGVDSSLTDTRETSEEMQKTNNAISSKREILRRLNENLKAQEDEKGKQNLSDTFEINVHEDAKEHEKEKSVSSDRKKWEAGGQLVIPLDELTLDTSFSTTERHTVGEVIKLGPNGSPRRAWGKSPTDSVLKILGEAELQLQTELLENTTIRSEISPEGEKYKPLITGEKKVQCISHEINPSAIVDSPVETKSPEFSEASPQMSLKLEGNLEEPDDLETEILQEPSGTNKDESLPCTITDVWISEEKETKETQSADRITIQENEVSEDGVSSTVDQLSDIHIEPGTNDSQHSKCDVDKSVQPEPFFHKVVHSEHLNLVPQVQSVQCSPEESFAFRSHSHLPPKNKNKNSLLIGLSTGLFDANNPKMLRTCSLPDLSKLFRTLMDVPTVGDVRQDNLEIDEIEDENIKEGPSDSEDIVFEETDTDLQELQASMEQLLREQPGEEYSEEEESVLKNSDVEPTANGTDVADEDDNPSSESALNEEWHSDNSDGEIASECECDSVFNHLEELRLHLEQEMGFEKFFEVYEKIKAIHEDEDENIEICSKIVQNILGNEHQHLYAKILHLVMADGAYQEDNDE
# [13] = molecular target: T5, Serine/threonine-protein kinase Nek1 (Homo sapiens); conditions: at 1 µM
# [14] = molecular target: T6, Serine/threonine-protein kinase Nek2 (Homo sapiens) (UniProt P51955); conditions: at 0.1 µM
# T6 sequence (whole entry): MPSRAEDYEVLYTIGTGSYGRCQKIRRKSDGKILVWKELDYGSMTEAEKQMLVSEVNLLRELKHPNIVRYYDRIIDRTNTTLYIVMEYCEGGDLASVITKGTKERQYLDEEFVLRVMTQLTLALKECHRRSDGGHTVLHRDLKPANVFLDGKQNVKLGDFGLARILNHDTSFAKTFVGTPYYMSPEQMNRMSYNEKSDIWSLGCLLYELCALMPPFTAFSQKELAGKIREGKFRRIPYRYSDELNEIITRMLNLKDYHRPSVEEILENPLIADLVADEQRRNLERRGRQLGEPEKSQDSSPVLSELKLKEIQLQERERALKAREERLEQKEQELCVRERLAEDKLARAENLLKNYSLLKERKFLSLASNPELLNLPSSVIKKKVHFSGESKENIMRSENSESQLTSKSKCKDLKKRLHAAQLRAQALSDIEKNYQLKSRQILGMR
# [15] = molecular target: T6, Serine/threonine-protein kinase Nek2 (Homo sapiens); conditions: at 1 µM
# [16] = molecular target: Serine/threonine-protein kinase Nek6 (Homo sapiens) (UniProt Q9HC98); conditions: at 0.1 µM
# [17] = molecular target: Serine/threonine-protein kinase Nek6 (Homo sapiens) (UniProt Q9HC98); conditions: at 1 µM
# [18] = molecular target: Serine/threonine-protein kinase Nek7 (Homo sapiens) (UniProt Q8TDX7); conditions: at 0.1 µM
# [19] = molecular target: Serine/threonine-protein kinase Nek7 (Homo sapiens) (UniProt Q8TDX7); conditions: at 1 µM
# [20] = molecular target: T7, Serine/threonine-protein kinase Nek9 (Homo sapiens) (UniProt Q8TD19); conditions: at 0.1 µM;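 also: reported value is the mean percent inhibition of NEK9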
# T7 sequence (whole entry): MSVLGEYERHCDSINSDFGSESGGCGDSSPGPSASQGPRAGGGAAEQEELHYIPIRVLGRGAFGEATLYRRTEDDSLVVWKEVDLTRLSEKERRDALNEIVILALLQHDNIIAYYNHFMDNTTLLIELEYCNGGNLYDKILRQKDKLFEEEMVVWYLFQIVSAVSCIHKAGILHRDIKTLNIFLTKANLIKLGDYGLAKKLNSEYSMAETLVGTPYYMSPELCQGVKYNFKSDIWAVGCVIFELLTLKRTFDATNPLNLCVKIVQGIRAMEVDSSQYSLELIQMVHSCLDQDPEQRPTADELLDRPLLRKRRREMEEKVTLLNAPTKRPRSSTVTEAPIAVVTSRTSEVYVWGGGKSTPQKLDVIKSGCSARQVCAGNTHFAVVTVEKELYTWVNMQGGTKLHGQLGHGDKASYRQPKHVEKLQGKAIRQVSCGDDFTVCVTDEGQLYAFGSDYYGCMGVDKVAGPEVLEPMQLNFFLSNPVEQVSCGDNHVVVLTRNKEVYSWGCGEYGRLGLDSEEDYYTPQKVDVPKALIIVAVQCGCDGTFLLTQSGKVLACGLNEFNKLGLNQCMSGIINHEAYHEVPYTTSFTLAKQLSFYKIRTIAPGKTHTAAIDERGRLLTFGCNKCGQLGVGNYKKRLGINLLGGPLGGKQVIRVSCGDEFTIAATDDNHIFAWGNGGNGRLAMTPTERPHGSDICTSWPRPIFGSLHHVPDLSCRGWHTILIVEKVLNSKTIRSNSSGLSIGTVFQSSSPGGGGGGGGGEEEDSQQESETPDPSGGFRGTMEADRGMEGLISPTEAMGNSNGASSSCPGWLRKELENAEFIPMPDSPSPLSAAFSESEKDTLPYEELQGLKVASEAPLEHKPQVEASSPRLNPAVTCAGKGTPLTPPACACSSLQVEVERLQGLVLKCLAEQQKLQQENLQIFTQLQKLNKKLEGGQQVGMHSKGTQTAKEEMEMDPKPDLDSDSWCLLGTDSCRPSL
# Serine/threonine-protein kinase Nek6 (Homo sapiens), sequence (Q9HC98 whole entry): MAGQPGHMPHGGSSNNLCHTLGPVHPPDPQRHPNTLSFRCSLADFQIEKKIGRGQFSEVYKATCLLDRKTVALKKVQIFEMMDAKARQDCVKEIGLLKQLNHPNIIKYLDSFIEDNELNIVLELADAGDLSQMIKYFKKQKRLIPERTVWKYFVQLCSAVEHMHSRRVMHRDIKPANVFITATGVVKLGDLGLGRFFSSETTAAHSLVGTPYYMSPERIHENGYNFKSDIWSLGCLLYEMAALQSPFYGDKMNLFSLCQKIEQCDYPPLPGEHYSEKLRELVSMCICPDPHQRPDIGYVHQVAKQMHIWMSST
# Casein kinase II subunit alpha (Homo sapiens), sequence (P68400 whole entry, looked up): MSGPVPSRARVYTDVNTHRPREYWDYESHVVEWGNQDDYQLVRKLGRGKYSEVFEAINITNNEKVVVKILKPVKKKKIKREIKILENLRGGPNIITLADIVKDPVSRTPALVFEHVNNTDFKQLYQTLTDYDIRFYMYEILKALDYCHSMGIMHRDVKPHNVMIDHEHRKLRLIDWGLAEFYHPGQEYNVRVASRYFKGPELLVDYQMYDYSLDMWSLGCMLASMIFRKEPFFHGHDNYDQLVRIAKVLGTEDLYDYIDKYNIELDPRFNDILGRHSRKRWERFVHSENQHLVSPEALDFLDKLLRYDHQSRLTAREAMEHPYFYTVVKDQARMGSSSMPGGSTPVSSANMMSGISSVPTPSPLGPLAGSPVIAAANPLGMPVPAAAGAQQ
# Serine/threonine-protein kinase Nek7 (Homo sapiens), sequence (Q8TDX7 whole entry, looked up): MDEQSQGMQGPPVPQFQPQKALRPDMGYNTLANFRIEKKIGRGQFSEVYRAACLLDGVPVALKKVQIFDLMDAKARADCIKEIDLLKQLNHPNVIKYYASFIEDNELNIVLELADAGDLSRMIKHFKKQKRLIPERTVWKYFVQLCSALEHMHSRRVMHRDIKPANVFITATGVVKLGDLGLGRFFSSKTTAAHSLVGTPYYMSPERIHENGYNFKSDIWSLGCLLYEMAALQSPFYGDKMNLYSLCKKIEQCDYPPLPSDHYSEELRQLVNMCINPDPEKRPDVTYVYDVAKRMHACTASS
# Sphingosine kinase 1 (Homo sapiens), sequence (Q9NYA1 whole entry): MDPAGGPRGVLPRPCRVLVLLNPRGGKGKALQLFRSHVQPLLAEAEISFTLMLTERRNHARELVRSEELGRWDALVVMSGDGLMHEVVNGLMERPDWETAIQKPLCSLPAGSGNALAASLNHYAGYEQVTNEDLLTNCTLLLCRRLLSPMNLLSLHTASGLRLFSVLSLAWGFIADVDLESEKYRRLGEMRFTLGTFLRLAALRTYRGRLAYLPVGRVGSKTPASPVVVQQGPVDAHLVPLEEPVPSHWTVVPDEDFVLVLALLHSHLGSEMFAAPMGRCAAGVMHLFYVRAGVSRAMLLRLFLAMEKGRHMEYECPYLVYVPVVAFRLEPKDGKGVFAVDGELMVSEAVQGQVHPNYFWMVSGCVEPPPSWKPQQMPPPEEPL
compound,measurement,setting,value
NS(=O)(=O)c1ccc(N/N=C2\C(=O)Nc3ccc(C(=O)NCCc4c[nH]cn4)cc32)cc1,inhibition,[1],-1.01%
same,inhibition,[2],1.57%
same,inhibition,[3],0.18%
same,inhibition,[4],6.03%
same,inhibition,[5],18.6%
same,inhibition,[6],10.2%
same,inhibition,[7],13%
same,inhibition,[8],4.11%
same,inhibition,[9],3.92%
same,inhibition,[10],7.82%
same,inhibition,[11],19%
same,inhibition,[12],2.19%
same,inhibition,[13],-1.06%
same,inhibition,[14],5.57%
same,inhibition,[15],5.42%
same,inhibition,[16],3.45%
same,inhibition,[17],1.65%
same,inhibition,[18],4.83%
same,inhibition,[19],7.05%
same,inhibition,[20],10.2%
